# Bioassay records as filed in PubChem BioAssay.
# ALOX12 inh = blocks human arachidonate 12S-lipoxygenase; purified 12hLO, xylenol orange hydroperoxide absorbance; Potency, µM (doses to about 108 µM), without a hit: at the top dose activity change, negative = inhibition, actives largely listed as inhibitors; actives 1.1% (n = 580,000); AID 1671190; active means well fitted inhibition curve with a large enough effect; inconclusive means small, poorly fitted or top-dose-only effect, or another doubt; inactive means no such curve, though single readings can be large or run the other way; further: potency means the concentration at half of the fitted maximal effect; on the % scale 0 is the no-effect control and ±100 the full control effect
#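 Purified human 12hLO at 150 nM in 25 mM Hepes, 0.01% Triton X-100, pH 7.0, preincubated 15 min at room temperature with compound. Reaction started with 40 uM arachidonic acid, 30 min at room temperature. Hydroperoxide measured by Fe-xylenol orange, 573/405 nm absorbance ratio.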
# BCR signal inh = inhibitors of chronic active B-cell receptor signaling; AID 493014; Potency, µM (series often up to 46.1 µM), inactives show at the highest dose activity change, negative = inhibition, most hits filed as inhibitors; ABC-DLBCL IkBa-CBG/CBR reporter, luminescence ratio, 4 h; actives 0.05% (n = 340,000); active means well fitted inhibition curve with a large enough effect in the signal ratio, with a control signal flat, not every such curve was filed as active; inconclusive means small, poorly fitted or top-dose-only effect, or effect the other way, or a change in a side signal; the % refers to the signal ratio;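 further: potency means the concentration at half of the fitted maximal effect; plate controls were basal doxycycline-induced cells for no effect and cells given 10 µM MG132 for full effect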
#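 TMD8 human ABC-DLBCL cells with doxycycline-inducible IκBα–green luciferase fusion and unfused red luciferase, in 0.5% FBS medium; compounds up to 46 uM, 4 h at 37C. Green/red luminescence ratio, filter-overlap corrected, fitted to concentration-response curves.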
# LDHA inh = blocks human lactate dehydrogenase A. purified LDHA, NADH/diaphorase-resazurin fluorescence; active compounds read low. actives 0.15% (n = 480,000). activity change, % (values are at about 110 or 230 µM); in the data active means activity change below about -30%; inconclusive means mostly about -25% to -30%;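 further: plate controls were DMSO wells for no effect and wells without enzyme for full effect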
#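 Remaining NADH was detected by diaphorase (0.133 mg/mL) converting 37 µM resazurin to fluorescent resorufin, read at 0 and 20 minutes. The preceding 5-minute room-temperature reaction used 2 nM LDHA, 0.2 mM sodium pyruvate and 0.06 mM NADH at pH 7.4.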
# KCNH2 3.1 block = KCNH2 3.1 (human) potassium channel inhibition. U2OS KCNH2 3.1, thallium flux FluxOr; active compounds read low. activity change, % (tested at about 1.8 µM). actives 0.95% (n = 340,000). AID 720553;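 active means maximum activity change below -70%; inconclusive means maximum activity change from -70% to -50%; inactive means maximum activity change above -50%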;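 further: thallium influx rate constant from kinetic fluorescence after stimulation buffer; on the % scale 0 is the no-effect control and ±100 the full control effect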
#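 U2OS cells transduced with KCNH2 3.1 mutant virus (1.77 x 10^8 /mL, 4 h), plated overnight at 37 C, loaded 45 min with FluxOr dye plus Red40 quencher. Thallium flux rate constant from kinetic reads after stimulation buffer, normalised to controls.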
# KCNH2 WT inh = blocks the wildtype human KCNH2 potassium channel; U2OS, BacMam KCNH2, thallium flux FluxOr; active compounds read low; activity change, % at 1.84 µM; AID 720551; actives 0.37% (n = 340,000); Q12809;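 active means maximum activity change below -70%; inconclusive means maximum activity change between -70% and -50%; inactive means maximum activity change above -50%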; further: on the % scale 0 is the no-effect control and ±100 the full control effect
# Target sequence (Q12809 whole entry, looked up): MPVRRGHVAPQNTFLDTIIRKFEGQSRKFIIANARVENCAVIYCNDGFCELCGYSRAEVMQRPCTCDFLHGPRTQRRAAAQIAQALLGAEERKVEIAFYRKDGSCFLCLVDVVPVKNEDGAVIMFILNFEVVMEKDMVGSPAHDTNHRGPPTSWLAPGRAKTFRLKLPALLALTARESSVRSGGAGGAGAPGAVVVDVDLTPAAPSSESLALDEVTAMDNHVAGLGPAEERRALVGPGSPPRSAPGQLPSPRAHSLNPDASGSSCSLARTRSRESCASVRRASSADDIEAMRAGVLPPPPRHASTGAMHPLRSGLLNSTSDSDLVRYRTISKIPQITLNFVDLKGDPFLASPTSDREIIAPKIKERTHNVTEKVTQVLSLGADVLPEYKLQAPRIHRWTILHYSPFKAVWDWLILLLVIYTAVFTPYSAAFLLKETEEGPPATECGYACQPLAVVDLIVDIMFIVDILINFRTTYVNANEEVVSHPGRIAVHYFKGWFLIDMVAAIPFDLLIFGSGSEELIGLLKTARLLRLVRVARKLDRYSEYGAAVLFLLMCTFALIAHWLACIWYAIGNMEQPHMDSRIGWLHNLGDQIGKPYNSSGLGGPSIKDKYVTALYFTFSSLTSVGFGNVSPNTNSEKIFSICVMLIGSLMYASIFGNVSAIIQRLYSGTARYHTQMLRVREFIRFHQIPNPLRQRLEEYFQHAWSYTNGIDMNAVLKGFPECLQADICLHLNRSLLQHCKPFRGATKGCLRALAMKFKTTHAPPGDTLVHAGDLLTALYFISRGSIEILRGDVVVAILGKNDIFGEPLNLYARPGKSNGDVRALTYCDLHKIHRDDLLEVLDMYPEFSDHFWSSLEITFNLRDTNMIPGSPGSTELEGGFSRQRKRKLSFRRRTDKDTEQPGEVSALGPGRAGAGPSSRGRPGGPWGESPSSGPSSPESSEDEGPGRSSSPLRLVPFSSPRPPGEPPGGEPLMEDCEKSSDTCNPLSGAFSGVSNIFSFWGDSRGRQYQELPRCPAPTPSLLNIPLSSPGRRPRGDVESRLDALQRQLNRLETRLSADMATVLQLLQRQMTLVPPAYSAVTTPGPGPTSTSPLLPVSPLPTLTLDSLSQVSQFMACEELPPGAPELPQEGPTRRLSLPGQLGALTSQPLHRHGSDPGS
#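 U2OS cells were transduced with wild-type KCNH2 virus (2.03 x 10^8 / mL) for 4 h at room temperature, then cultured overnight at 37 C. Thallium flux was read with FluxOr dye. Rate constants were normalized to DMSO controls.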
# ClpP mod = qHTS Assay for Activators of ClpP. ATP-dependent Clp protease proteolytic subunit (Bacillus subtilis (strain 168)), P80244. purified B. subtilis ClpP, FRET peptide cleavage, 20 min. Potency, µM (doses to about 57.5 µM), for inactives: at the top dose activity change, negative = active. actives 1.9% (n = 340,000). AID 651965, 2013; active means well fitted falling curve with a large enough effect; inconclusive means small, poorly fitted or top-dose-only effect; inactive means no such curve, though single readings can be large or run the other way; further: potency means the concentration at half of the fitted maximal effect; the source files actives as falling curves though it sought activators and does not explain the sign; nearly all actives have a fitted effect of over 65% in size
#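 Buffer: 100 mM Tris/HCl pH8, 100 mM KCl, 0.05% low protease BSA, 2.5% glycerol, 0.01% Tween-20. ClpP 10 microg/mL final; 20 min RT; delta FRET normalized to ADEP and DMSO controls.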
# * = called active by the depositor; ? = inconclusive; . = not tested or not shown; ! = not confirmed by another sample; [ ] = another dose, or the depositor's remark. An excerpt weighted towards active compounds, which were near 3% of everything screened.
SMILES,ALOX12 inh,BCR signal inh,LDHA inh,KCNH2 3.1 block,KCNH2 WT inh,ClpP mod
O=C(Nc1ccccc1N1CCN(C(=O)c2ccc(Cl)cc2)CC1)c1ccc([N+](=O)[O-])o1,.,?,-1,-93*,-94*,0%
COc1ccc(C2Nc3ccccc3C(=O)N2Cc2ccco2)cc1COc1ccc(NC(C)=O)cc1 (stereo not drawn),0%[57.4 µM],-16%,3,-11,2,32µM*!
Cc1ccc(-n2nc(CO)c(C(=O)NCCCCc3ccccc3)n2)cc1C,-12%,.,-5,.,.,25µM*
CC(C)(C)Sc1ccc2nn(CC(=O)Nc3ccccc3F)c(=O)n2n1,8%,.,-1,.,.,.
CNC(=O)NC(=O)CN(C)Cc1ccccc1C(F)(F)F,0%,.,-3,.,.,.
Cc1ccc(-c2cc3c(=O)n(CCNC(=O)c4ccc(Cl)cc4)ccn3n2)cc1C,-24%,.,.,.,.,.
Cc1cc(/C=C(\C#N)C(=O)NCCc2c[nH]c3ccccc23)c(C)n1C,-27%,?,-10,-47,-11,-4%
CCOc1cc(/C=C2\NC(=O)NC2=O)cc(Cl)c1O,?,.,6,.,.,.
Cc1[nH]c(=O)[nH]c(=O)c1Sc1ccccc1[N+](=O)[O-],-1%,-9%,4,15,-2,.
O=C(Nc1cc(C(=O)Nc2ccc(S(=O)(=O)O)cc2S(=O)(=O)O)cc(C(=O)Nc2ccc(S(=O)(=O)O)cc2S(=O)(=O)O)c1)Nc1cc(C(=O)Nc2ccc(S(=O)(=O)O)cc2S(=O)(=O)O)cc(C(=O)Nc2ccc(S(=O)(=O)O)cc2S(=O)(=O)O)c1,27%,.,-38*,.,.,-4%
COC(=O)c1ccc(C2c3[nH]c4ccccc4c3C[C@H]3C(=O)N(C4CCN(Cc5ccccc5)CC4)CC(=O)N23)cc1 (stereo partly drawn),-5%,2%,-1,-80*,-42,-10%
CCOc1cc(C(=O)NCCc2ccc(S(N)(=O)=O)cc2)cc(OCC)c1OCC,0%,0%,-5,-90*,-1,-1%
CCN(CC(=O)NC(C)C)C(=O)C(CCSC)NC(=O)c1cccc(C)c1 (stereo not drawn),-4%,2%,-5,-201*,-155*,-1%
Oc1ccc(/C=N/N(c2ccccc2)c2ccccc2)c(O)c1O,11µM*,0%,.,.,.,.
O=C1C(c2ccccc2)=S=C2C=Cc3ccccc3N12,22µM*,.,-1,.,.,.
CNC(=S)N/N=C(\C)c1cccc(C(F)(F)F)c1,22µM*,?,4,25,3,1%
Cc1nn(CN2CCN(S(=O)(=O)c3cccc(Cl)c3Cl)CC2)c(=O)c2ccccc12,?,.,-5,.,.,.
O=C(NCC(F)(F)F)C1CCN(C(=O)c2ccc(Br)cc2)CC1,-15%,.,-3,.,.,.
O=C(Cn1ncn2c(cc3ccccc32)c1=O)NCCc1cccs1,.,?,-7,7,-20,-15%
O=C(CN1CCCCC1)NN(Cc1ccccc1)c1ccccc1,14µM*,-1%,-17,-43,-5,.
CCOc1cc(Cn2c(-c3ccc(O)c(OCC)c3)nc3ccccc32)ccc1O,3%,?,7,.,.,10µM*
Cc1ccccc1NS(=O)(=O)c1ccc(OCC(=O)NCc2ccco2)cc1,-5%,-2%,-10,3,-14,-2%
COc1cc(OC)c(C(=O)Nc2nnc(C(F)(F)F)s2)cc1OC,?,.,1,.,.,.
Cc1ccc(NC(=O)c2ccc(NC(=O)N3CCSc4ncccc43)cc2)c(C)c1,-18%,.,2,.,.,?
O=C(O)/C=C/C(=O)NCc1csc2ccccc12,25µM*,3%,-9,0,2,-2%
SMILES,ALOX12 inh,BCR signal inh,LDHA inh,KCNH2 3.1 block,KCNH2 WT inh,ClpP mod
COc1ccc2c(Cl)c(C(=O)NN)sc2c1,8%,-9%,-5,-8,-22,0%
CCN(CC#N)CC(=O)NC1(C#N)CCCC1,-22%,.,0,.,.,.
Cc1cccc(N2C(=O)C(O)=C(C(=O)c3cccs3)C2c2ccc(F)cc2)n1 (stereo not drawn),-19%,7%,-2,-21,-227*,-1%
Cc1ccc(-c2cc(C#N)c(=O)n(Cc3c(Cl)cccc3Cl)c2)cc1,-3%,-2%,-16,1,1,7.1µM*
CCOc1ccc(/C=C2\SC(=S)N(C(C(=O)O)c3ccccc3)C2=O)cc1OC (stereo not drawn),16µM*,?,0,4,7,1%
COc1cccc(C2=Cc3ccc(F)cc3C(CC(C)=O)N2c2ccc(-c3cncnc3)cc2)c1 (stereo not drawn),32µM*,.,21,.,.,?
COc1cc(C(=O)NNC(=O)c2ccccc2OCc2c(C)noc2C)cc(OC)c1OC,182%,-10%,-8,-87*,12,-2%
O=C(CSc1ccc2c(c1)OCCCO2)Nc1ccccc1,-13%,.,5,.,.,.
Cc1cnc(C2CCC2)n1C1CCCN(C(=O)CCCc2ccccc2)C1 (stereo not drawn),30%,.,.,.,.,.
O=C(CCNS(=O)(=O)c1ccccc1)OCc1nnc(-c2ccccc2)o1,3%,1%,-3,-198*,-131*,-5%
CCOC(=O)C(/C(C)=N/NC(=O)c1ccccc1[N+](=O)[O-])C(C)C (stereo not drawn),2%,-10%,3,-83*,0,1%
CCCN1CCN(CC(=O)Nc2nc3ccccc3s2)CC1,-18%,-1%,-3,-9,17,.
CCOC(=O)c1sc(N2C(=O)C(O)=C(C(=O)c3ccco3)C2c2cccc([N+](=O)[O-])c2)nc1C (stereo not drawn),45µM*,?,-8,-7,5,-2%
COc1ccc(CCNC(=S)NCCc2c[nH]c3ccccc23)cc1,45µM*,?,-8,-5,.,-3%
O=C(NCCc1ccccn1)c1cc(-c2cccc3ccccc23)nc2ccccc12,2%,-1%,-8,11,28,-27%
CCC(=O)Oc1ccc2c(c1)O/C(=C\c1ccco1)C2=O,25µM*,6%,1,-7,-4,.
CN(Cc1ncc[nH]1)c1ccc(-c2nc(CCCc3ccccc3)no2)cn1,126%,.,.,.,.,.
CCOc1ccc(NC(=O)Nc2ccc(Cc3ccncc3)cc2)cc1,-7%,1%,-2,0,1,.
N#Cc1nc(-c2ccc(F)cc2)oc1N1CCN(C(=O)c2ccco2)CC1,?,0%,-6,-20,-2,3.2µM*
c1cncc(-c2cncnc2-n2ccnc2)c1,7.9µM*,.,.,.,.,.
C/C(=C\c1ccccc1)C(=O)Nc1ccc(C)cc1C,?,.,5,.,.,.
CCOc1ccc(N2CC(C(=O)Nc3ccc(OC)c(S(=O)(=O)N4CCCCC4)c3)CC2=O)cc1 (stereo not drawn),-11%,-11%,-6,-2,0,28µM*
Cc1ccsc1C(=O)C1CCCN(Cc2cccn2-c2ccc(Cl)cn2)C1 (stereo not drawn),-2%,?,-12,-15,-107*,-3%
CCCCCCCCS(=O)CCC(=O)O (stereo not drawn),25µM*,1%,-2,-5,9,.
